PubChem BioAssay (NCI)
This is part of a sample that, as a whole, favours compounds with a hit. Of some 83,000 tested, about 20% had one in any assay.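 In brief: 96-well plates, 48 h treatment, single concentration, percent growth endpoint.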 Unmarked numbers belong to inactive results. Rule for the calls: active = growth percent below 10; inactive = the rest.

What follows are compounds tested on SF-268 CNS (assay: NCI-60 one-dose screen, 48 h (100 = growth as untreated, 0 = no growth, -100 = all killed)). Details: 10 µM unless noted.

Row | SMILES | growth
1 | O=C(CSc1nc2ccc([N+](=O)[O-])cc2[nH]1)Nc1ccc(F)c(Cl)c1 | 23.8%
2 | Cc1cc(C)c(O)c(CNCCCCCCNCc2cc(C)cc(C)c2O)c1 | 23.9%
3 | CS(=O)(=O)c1cccnn1 | 98.8%
4 | Cc1ccc(S(=O)(=O)Nc2ccccc2)cc1N | 94.8%
5 | Nc1cc(C(=O)O)[nH]c(=S)n1 | 98.6%
6 | COc1ccc(-c2nc3ccccn3c2/C=C/C(=O)c2cc(OC)c(OC)c(OC)c2)cc1OC | 26.2%
7 | O=C(Nc1cccc2cccnc12)c1cc(C(=O)c2ccc(Cl)cc2)n2ccc(-c3ccncc3)cc12 | 97.8%
8 | Cc1cccc(C[C@H](NC(=O)Nc2ccc(C)cc2F)C(=O)N[C@@H]2C(=O)N3C[C@H](O)C[C@H]3C(=O)N3CCN(C)C[C@H]3C(=O)N[C@@H](C)C(=O)N3C[C@H](C)C[C@H]3C(=O)O[C@H]2C)c1 | 31.6%
9 | O=C1COCCN1c1ccc(NCc2cn(Cc3cccc4ccccc34)c3ccccc23)cc1 | 85.3%
10 | COc1ncnc2c(-c3ccccc3)cn(COCc3ccccc3)c12 | 74.4%
11 | O=C1CN(Cc2ccc(C(=O)NO)cc2)C(=O)[C@@H](Cc2ccccc2)N1 | 99.7%
12 | CC(C)C1=NOC(=O)C1=Cc1cn(-c2ccco2)nc1-c1ccccc1 | 90.5%
13 | c1ccc(-c2nnc(-c3c[nH]c4ncccc34)s2)cc1 | 86.2%
14 | COCCCNc1nc(NC(=O)c2cc(Br)cc(C(F)(F)F)c2)cc(-c2cccnc2)n1 | 90.5%
